Results from the supplement of paper PMC7411054.

Legend:
Conditions in all cases: treatment time: 24 h
[1] = test system: A549-ACTB-RAB5A; test: lowest phenotypically active concentration; higher = less potent
Method in brief: (§1)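 After 24 h at 0.3, 1, 3 or 9 µM, with four wells per treatment, fifteen gene-edited A549, HepG2 and WPMY1 reporter lines carrying BFP, GFP and RFP/FusionRed were imaged live. Each well's live-cell features were expressed relative to solvent control wells. Deviation required ≥3 of 4 wells past the 95th percentile of control Euclidean distances, and reproducibility a median replicate Pearson correlation over the 95th percentile of non-replicates. Phenotypic activity rested on both.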

[2] = test system: A549-TUBA1B-RELA; test: as above
Method in brief: as §1

[3] = test system: HepG2-ACTB-RAB5A; test: as above
Method in brief: as §1

[4] = test system: A549-ACTB-RAB5A; test: phenotypically active (imaging signature differs from DMSO and reproducible) at any of 0.3-9 uM (binary (1 = active, 0 = inactive)); higher = active
Method in brief: as §1

[5] = test system: A549-CANX-COX4; test: as above
Method in brief: as §1

[6] = test system: A549-GM130-SQSTM1; test: as above
Method in brief: as §1

[7] = test system: A549-TP53BP1-CLTA; test: as above
Method in brief: as §1

[8] = test system: A549-TUBA1B-RELA; test: as above
Method in brief: as §1

[9] = test system: HepG2-ACTB-RAB5A; test: as above
Method in brief: as §1

[10] = test system: HepG2-CANX-COX4; test: as above
Method in brief: as §1

[11] = test system: HepG2-GM130-SQSTM1; test: as above
Method in brief: as §1

[12] = test system: HepG2-TP53BP1-CLTA; test: as above
Method in brief: as §1

[13] = test system: HepG2-TUBA1B-RELA; test: as above
Method in brief: as §1

[14] = test system: WPMY1-ACTB-RAB5A; test: as above
Method in brief: as §1

[15] = test system: WPMY1-CANX-COX4; test: as above
Method in brief: as §1

[16] = test system: WPMY1-GM130-SQSTM1; test: as above
Method in brief: as §1

[17] = test system: WPMY1-TP53BP1-CLTA; test: as above
Method in brief: as §1

[18] = test system: WPMY1-TUBA1B-RELA; test: as above
Method in brief: as §1

[19] = test system: A549-GM130-SQSTM1; test: lowest phenotypically active concentration; higher = less potent
Method in brief: as §1

[20] = test system: WPMY1-GM130-SQSTM1; test: as above
Method in brief: as §1

Q: Which results are given for `CCC(=O)N1CCOc2c(cc(-c3ccc(OC)c(OC)c3)cc2OC[C@H]2CCCN(C)C2)C1`?
A: lowest phenotypically active concentration [1]: 9 µM; lowest phenotypically active concentration [2]: 9 µM; lowest phenotypically active concentration [3]: 9 µM; phenotypically active [4]: 1 (active); phenotypically active [5]: 0 (inactive); phenotypically active [6]: 0 (inactive); phenotypically active [7]: 0 (inactive); phenotypically active [8]: 1 (active); phenotypically active [9]: 1 (active); phenotypically active [10]: 1 (active); phenotypically active [11]: 0 (inactive); phenotypically active [12]: 0 (inactive); phenotypically active [13]: 1 (active); phenotypically active [14]: 0 (inactive); phenotypically active [15]: 1 (active); phenotypically active [16]: 0 (inactive); phenotypically active [17]: 0 (inactive); phenotypically active [18]: 0 (inactive)

Q: Which “lowest phenotypically active concentration” value [1] does the source give for `CC(C)(C)n1nc(-c2ccc(Cl)cc2)c2c(N)ncnc21` here?
A: 1 µM

Q: And the “lowest phenotypically active concentration” value [2]?
A: 9 µM

Q: And the “lowest phenotypically active concentration” value [3]?
A: 3 µM

Q: And the phenotypically active [4]?
A: 1 (active)

Q: And the phenotypically active [5]?
A: 0 (inactive)

Q: What about the phenotypically active [6] of the same molecule?
A: 0 (inactive)

Q: And the phenotypically active [7]?
A: 0 (inactive)

Q: What about the phenotypically active [8] of the same molecule?
A: 1 (active)

Q: What about the phenotypically active [9] of the same molecule?
A: 1 (active)

Q: What about the phenotypically active [10] of the same molecule?
A: 0 (inactive)

Q: What about the phenotypically active [11] of the same molecule?
A: 0 (inactive)

Q: And the phenotypically active [12]?
A: 1 (active)

Q: And the phenotypically active [13]?
A: 0 (inactive)

Q: What about the phenotypically active [14] of the same molecule?
A: 0 (inactive)

Q: And the phenotypically active [15]?
A: 0 (inactive)

Q: What about the phenotypically active [16] of the same molecule?
A: 0 (inactive)

Q: And the phenotypically active [17]?
A: 0 (inactive)

Q: What about the phenotypically active [18] of the same molecule?
A: 0 (inactive)

Q: Which “lowest phenotypically active concentration” value [1] does the source give for `COc1cc(OC)c2c(=O)[nH]c(-c3cc(C)c(OCCO)c(C)c3)nc2c1` [apabetalone] here?
A: 9 µM

Q: What about the “lowest phenotypically active concentration” value [19] of the same molecule?
A: 9 µM

Q: What about the “lowest phenotypically active concentration” value [3] of the same molecule?
A: 9 µM

Q: What about the phenotypically active [4] of the same molecule?
A: 1 (active)

Q: What about the phenotypically active [5] of the same molecule?
A: 0 (inactive)

Q: And the phenotypically active [6]?
A: 1 (active)

Q: What about the phenotypically active [7] of the same molecule?
A: 0 (inactive)

Q: What about the phenotypically active [8] of the same molecule?
A: 0 (inactive)

Q: And the phenotypically active [9]?
A: 1 (active)

Q: And the phenotypically active [10]?
A: 1 (active)

Q: And the phenotypically active [11]?
A: 1 (active)

Q: And the phenotypically active [12]?
A: 0 (inactive)

Q: And the phenotypically active [13]?
A: 0 (inactive)

Q: What about the phenotypically active [14] of the same molecule?
A: 0 (inactive)

Q: And the phenotypically active [15]?
A: 0 (inactive)

Q: What about the phenotypically active [16] of the same molecule?
A: 0 (inactive)

Q: What about the phenotypically active [17] of the same molecule?
A: 1 (active)

Q: What about the phenotypically active [18] of the same molecule?
A: 1 (active)

Q: How did the “lowest phenotypically active concentration” value [1] turn out when `CNC(=O)c1cc(Oc2ccc(NC(=O)Nc3ccc(Cl)c(C(F)(F)F)c3)c(F)c2)ccn1` [regorafenib] was run?
A: 9 µM

Q: What about the “lowest phenotypically active concentration” value [3] of the same molecule?
A: 3 µM

Q: And the phenotypically active [4]?
A: 1 (active)

Q: What about the phenotypically active [5] of the same molecule?
A: 0 (inactive)

Q: What about the phenotypically active [6] of the same molecule?
A: 0 (inactive)

Q: What about the phenotypically active [7] of the same molecule?
A: 1 (active)

Q: And the phenotypically active [8]?
A: 0 (inactive)

Q: What about the phenotypically active [9] of the same molecule?
A: 1 (active)

Q: And the phenotypically active [10]?
A: 1 (active)

Q: What about the phenotypically active [11] of the same molecule?
A: 1 (active)

Q: What about the phenotypically active [12] of the same molecule?
A: 1 (active)

Q: What about the phenotypically active [13] of the same molecule?
A: 1 (active)

Q: And the phenotypically active [14]?
A: 0 (inactive)

Q: What about the phenotypically active [15] of the same molecule?
A: 0 (inactive)

Q: And the phenotypically active [16]?
A: 0 (inactive)

Q: What about the phenotypically active [17] of the same molecule?
A: 1 (active)

Q: What about the phenotypically active [18] of the same molecule?
A: 0 (inactive)

Q: How did the “lowest phenotypically active concentration” value [1] turn out when `CCc1nc(-c2cccc(C)c2)c(-c2ccnc(NC(=O)c3ccccc3)c2)s1` was run?
A: 9 µM

Q: And the “lowest phenotypically active concentration” value [19]?
A: 9 µM

Q: And the “lowest phenotypically active concentration” value [3]?
A: 9 µM

Q: What about the phenotypically active [4] of the same molecule?
A: 1 (active)

Q: And the phenotypically active [5]?
A: 0 (inactive)

Q: And the phenotypically active [6]?
A: 1 (active)

Q: What about the phenotypically active [7] of the same molecule?
A: 0 (inactive)

Q: And the phenotypically active [8]?
A: 0 (inactive)

Q: What about the phenotypically active [9] of the same molecule?
A: 1 (active)

Q: What about the phenotypically active [10] of the same molecule?
A: 1 (active)

Q: What about the phenotypically active [11] of the same molecule?
A: 1 (active)

Q: What about the phenotypically active [12] of the same molecule?
A: 1 (active)

Q: And the phenotypically active [13]?
A: 1 (active)

Q: And the phenotypically active [14]?
A: 1 (active)

Q: And the phenotypically active [15]?
A: 0 (inactive)

Q: What about the phenotypically active [16] of the same molecule?
A: 0 (inactive)

Q: What about the phenotypically active [17] of the same molecule?
A: 0 (inactive)

Q: What about the phenotypically active [18] of the same molecule?
A: 1 (active)

Q: For `O=C1c2c(O)cccc2Cc2cccc(O)c21` [anthralin], which “lowest phenotypically active concentration” value [1] is on record?
A: 9 µM

Q: What about the “lowest phenotypically active concentration” value [19] of the same molecule?
A: 9 µM

Q: And the “lowest phenotypically active concentration” value [20]?
A: 9 µM

Q: What about the phenotypically active [4] of the same molecule?
A: 1 (active)

Q: And the phenotypically active [5]?
A: 0 (inactive)

Q: What about the phenotypically active [6] of the same molecule?
A: 1 (active)

Q: What about the phenotypically active [7] of the same molecule?
A: 0 (inactive)

Q: What about the phenotypically active [8] of the same molecule?
A: 0 (inactive)

Q: And the phenotypically active [9]?
A: 0 (inactive)

Q: And the phenotypically active [10]?
A: 0 (inactive)

Q: And the phenotypically active [11]?
A: 0 (inactive)

Q: And the phenotypically active [12]?
A: 0 (inactive)

Q: What about the phenotypically active [13] of the same molecule?
A: 0 (inactive)

Q: What about the phenotypically active [14] of the same molecule?
A: 1 (active)

Q: What about the phenotypically active [15] of the same molecule?
A: 0 (inactive)

Q: And the phenotypically active [16]?
A: 1 (active)

Q: And the phenotypically active [17]?
A: 0 (inactive)

Q: And the phenotypically active [18]?
A: 1 (active)
